# Experimental data reported in ChEMBL document CHEMBL2218924, “A broad activity screen in support of a chemogenomic map for kinase signalling research and drug discovery” (Biochem J, 2013).
# Key:
# [1] = target: T1, Testis-specific serine/threonine-protein kinase 1 (Homo sapiens) (UniProt Q9BXA7); settings: at 1 µM
# T1 sequence (whole entry): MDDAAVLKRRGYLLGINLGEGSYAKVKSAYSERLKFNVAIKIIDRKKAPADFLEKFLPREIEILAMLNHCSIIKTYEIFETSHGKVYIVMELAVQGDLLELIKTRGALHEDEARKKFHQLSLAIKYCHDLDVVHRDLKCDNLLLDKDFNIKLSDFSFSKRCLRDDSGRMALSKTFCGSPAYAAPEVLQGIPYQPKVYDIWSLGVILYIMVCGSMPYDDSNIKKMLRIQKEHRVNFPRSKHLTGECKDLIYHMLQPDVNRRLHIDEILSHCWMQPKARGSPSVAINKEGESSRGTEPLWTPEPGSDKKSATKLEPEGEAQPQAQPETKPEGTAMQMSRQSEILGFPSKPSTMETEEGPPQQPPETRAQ
# [2] = target: T1, Testis-specific serine/threonine-protein kinase 1 (Homo sapiens); settings: at 10 µM
# [3] = target: T2, Testis-specific serine/threonine-protein kinase 2 (Homo sapiens) (UniProt Q96PF2); settings: at 10 µM
# T2 sequence (whole entry): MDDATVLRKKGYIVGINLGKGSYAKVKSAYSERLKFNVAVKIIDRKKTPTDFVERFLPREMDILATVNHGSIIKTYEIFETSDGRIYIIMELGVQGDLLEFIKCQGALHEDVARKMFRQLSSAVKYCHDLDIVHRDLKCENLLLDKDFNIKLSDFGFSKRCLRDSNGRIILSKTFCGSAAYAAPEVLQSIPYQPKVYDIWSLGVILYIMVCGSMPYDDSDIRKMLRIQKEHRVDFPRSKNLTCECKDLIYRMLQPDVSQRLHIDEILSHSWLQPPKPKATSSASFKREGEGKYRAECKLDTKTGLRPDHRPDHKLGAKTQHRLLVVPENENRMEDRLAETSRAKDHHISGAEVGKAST
# [4] = target: T3, Tyrosine-protein kinase Tec (Homo sapiens) (UniProt P42680); settings: at 1 µM
# T3 sequence (whole entry): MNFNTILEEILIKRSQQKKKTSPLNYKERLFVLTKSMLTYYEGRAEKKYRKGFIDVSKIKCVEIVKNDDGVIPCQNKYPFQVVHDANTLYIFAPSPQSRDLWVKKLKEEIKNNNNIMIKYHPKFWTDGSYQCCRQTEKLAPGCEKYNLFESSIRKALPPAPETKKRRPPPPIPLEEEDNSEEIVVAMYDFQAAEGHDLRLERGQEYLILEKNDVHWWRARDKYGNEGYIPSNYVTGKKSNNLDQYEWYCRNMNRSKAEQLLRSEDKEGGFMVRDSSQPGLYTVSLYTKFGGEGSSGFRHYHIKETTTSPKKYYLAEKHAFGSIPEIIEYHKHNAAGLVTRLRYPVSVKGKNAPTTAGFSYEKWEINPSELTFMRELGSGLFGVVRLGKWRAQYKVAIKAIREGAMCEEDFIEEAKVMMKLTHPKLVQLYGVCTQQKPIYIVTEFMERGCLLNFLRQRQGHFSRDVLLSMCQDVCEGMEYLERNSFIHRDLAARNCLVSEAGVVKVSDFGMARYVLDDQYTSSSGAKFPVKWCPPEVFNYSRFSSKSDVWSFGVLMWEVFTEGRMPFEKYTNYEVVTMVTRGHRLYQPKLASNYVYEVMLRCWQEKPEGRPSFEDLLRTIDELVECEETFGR
# [5] = target: T3, Tyrosine-protein kinase Tec (Homo sapiens); settings: at 10 µM
# [6] = target: Angiopoietin-1 receptor (Homo sapiens) (UniProt Q02763); settings: at 1 µM
# Chain of Angiopoietin-1 receptor (Homo sapiens) (Q02763 whole entry): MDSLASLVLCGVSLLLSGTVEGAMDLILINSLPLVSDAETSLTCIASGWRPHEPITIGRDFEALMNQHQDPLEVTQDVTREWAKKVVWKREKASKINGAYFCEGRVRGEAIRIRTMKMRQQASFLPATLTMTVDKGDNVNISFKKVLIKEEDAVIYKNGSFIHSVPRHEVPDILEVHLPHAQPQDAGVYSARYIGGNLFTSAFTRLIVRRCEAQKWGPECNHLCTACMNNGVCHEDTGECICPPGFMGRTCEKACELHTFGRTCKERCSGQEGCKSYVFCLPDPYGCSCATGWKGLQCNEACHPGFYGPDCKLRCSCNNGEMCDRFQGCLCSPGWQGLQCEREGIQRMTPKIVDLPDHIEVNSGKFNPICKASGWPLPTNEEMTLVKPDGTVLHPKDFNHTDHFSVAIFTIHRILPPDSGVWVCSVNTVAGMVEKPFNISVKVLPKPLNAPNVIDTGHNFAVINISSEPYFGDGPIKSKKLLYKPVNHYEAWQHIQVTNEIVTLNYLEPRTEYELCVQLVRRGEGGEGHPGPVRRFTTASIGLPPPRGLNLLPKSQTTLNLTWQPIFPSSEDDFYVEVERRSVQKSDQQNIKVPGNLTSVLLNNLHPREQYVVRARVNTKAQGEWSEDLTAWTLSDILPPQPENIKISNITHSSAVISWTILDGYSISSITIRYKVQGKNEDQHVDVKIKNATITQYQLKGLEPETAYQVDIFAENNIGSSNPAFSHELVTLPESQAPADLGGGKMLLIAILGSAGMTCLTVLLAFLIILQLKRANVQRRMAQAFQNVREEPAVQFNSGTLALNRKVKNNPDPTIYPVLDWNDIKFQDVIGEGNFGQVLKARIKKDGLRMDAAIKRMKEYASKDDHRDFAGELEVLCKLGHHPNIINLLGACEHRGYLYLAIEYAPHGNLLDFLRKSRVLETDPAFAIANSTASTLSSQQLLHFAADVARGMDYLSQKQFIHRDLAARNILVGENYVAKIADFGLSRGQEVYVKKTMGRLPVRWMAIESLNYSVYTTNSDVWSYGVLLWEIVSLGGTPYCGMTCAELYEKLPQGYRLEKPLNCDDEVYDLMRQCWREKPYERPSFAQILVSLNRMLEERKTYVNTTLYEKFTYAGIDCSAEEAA
# [7] = target: Angiopoietin-1 receptor (Homo sapiens) (UniProt Q02763); settings: at 10 µM
# [8] = target: High affinity nerve growth factor receptor (Homo sapiens) (UniProt P04629); settings: at 1 µM
# Chain of High affinity nerve growth factor receptor (Homo sapiens) (P04629 33-796 limits assumed): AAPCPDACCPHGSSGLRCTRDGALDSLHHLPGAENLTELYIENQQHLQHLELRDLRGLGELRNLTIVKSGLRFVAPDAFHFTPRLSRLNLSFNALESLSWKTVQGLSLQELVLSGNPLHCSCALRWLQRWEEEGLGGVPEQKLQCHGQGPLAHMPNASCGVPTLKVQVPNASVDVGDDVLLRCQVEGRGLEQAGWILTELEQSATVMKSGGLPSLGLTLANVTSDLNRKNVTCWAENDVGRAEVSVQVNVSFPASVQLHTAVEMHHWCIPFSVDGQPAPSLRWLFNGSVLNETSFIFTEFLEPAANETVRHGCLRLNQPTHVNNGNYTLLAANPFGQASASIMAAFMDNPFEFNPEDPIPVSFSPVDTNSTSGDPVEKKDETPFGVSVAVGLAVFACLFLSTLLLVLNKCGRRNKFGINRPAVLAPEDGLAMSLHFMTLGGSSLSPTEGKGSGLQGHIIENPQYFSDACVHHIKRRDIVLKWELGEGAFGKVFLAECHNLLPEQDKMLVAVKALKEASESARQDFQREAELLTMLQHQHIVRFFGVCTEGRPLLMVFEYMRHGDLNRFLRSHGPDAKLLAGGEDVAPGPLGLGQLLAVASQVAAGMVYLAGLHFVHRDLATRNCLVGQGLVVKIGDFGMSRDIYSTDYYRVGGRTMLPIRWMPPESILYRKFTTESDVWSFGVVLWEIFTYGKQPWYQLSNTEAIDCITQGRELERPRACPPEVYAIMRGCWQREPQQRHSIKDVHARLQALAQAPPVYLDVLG
# [9] = target: High affinity nerve growth factor receptor (Homo sapiens) (UniProt P04629); settings: at 10 µM
# [10] = target: BDNF/NT-3 growth factors receptor (Homo sapiens) (UniProt Q16620); settings: at 1 µM
# [11] = target: BDNF/NT-3 growth factors receptor (Homo sapiens) (UniProt Q16620); settings: at 10 µM
# [12] = target: T4, Tyrosine-protein kinase TXK (Homo sapiens) (UniProt P42681); settings: at 1 µM
# T4 sequence (whole entry): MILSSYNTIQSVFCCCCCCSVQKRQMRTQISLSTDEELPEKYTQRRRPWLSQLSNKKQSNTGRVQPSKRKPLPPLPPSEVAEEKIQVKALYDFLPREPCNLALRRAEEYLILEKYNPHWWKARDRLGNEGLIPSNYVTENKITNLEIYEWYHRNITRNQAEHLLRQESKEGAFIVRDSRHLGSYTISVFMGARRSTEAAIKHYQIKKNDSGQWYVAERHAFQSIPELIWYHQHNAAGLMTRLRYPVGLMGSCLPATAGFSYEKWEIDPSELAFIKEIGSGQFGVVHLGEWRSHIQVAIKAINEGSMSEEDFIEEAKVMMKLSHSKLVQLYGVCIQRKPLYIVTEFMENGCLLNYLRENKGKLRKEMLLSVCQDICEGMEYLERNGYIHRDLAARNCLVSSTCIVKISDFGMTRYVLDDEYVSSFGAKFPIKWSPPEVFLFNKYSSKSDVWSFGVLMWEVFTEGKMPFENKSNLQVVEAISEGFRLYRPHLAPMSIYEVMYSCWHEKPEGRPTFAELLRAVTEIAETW
# [13] = target: T4, Tyrosine-protein kinase TXK (Homo sapiens); settings: at 10 µM
# [14] = target: T5, Serine/threonine-protein kinase ULK2 (Homo sapiens) (UniProt Q8IYT8); settings: at 1 µM
# T5 sequence (whole entry): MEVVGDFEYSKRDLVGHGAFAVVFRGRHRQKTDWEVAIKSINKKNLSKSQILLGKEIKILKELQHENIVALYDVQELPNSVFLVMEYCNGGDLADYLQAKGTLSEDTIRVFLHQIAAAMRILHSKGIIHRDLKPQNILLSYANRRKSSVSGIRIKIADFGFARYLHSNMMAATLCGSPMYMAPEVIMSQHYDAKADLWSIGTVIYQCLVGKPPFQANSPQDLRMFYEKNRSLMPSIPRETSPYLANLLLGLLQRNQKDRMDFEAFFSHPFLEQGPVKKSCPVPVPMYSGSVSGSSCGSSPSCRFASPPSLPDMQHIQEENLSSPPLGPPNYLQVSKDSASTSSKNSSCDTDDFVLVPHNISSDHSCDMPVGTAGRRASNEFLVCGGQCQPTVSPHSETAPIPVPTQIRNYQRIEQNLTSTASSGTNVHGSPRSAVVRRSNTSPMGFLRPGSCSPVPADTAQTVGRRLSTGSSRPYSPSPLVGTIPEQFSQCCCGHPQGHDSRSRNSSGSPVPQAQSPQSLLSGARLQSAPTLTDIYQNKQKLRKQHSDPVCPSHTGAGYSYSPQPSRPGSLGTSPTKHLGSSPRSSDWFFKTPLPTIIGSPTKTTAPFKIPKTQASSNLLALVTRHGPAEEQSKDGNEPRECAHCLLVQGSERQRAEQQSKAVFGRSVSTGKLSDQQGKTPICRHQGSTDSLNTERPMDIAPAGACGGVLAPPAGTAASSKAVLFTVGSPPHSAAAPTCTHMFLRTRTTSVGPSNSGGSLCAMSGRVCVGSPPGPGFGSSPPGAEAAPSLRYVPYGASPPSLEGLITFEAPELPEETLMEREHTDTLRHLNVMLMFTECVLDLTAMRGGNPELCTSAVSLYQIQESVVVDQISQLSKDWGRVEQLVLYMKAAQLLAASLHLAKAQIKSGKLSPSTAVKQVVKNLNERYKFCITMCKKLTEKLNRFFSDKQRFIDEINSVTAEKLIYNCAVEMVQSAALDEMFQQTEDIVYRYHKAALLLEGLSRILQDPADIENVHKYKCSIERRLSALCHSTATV
# [15] = target: T5, Serine/threonine-protein kinase ULK2 (Homo sapiens); settings: at 10 µM
# [16] = target: T6, Serine/threonine-protein kinase ULK3 (Homo sapiens) (UniProt Q6PHR2); settings: at 1 µM
# T6 sequence (whole entry): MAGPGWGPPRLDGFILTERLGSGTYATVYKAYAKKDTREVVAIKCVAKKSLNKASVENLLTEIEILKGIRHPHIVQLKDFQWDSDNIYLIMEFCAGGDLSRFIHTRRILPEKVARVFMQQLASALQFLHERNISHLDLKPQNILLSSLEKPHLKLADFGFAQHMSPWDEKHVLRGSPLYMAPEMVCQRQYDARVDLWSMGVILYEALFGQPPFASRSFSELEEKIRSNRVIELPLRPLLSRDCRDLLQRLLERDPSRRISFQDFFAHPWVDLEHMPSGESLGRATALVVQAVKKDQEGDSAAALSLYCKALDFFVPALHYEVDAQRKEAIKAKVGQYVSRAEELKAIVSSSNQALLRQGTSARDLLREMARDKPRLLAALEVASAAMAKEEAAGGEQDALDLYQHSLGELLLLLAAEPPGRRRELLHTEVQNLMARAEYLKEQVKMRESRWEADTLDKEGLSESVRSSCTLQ
# [17] = target: T6, Serine/threonine-protein kinase ULK3 (Homo sapiens); settings: at 10 µM
# [18] = target: Serine/threonine-protein kinase VRK2 (Homo sapiens) (UniProt Q86Y07); settings: at 1 µM
# Chain of Serine/threonine-protein kinase VRK2 (Homo sapiens) (Q86Y07 whole entry): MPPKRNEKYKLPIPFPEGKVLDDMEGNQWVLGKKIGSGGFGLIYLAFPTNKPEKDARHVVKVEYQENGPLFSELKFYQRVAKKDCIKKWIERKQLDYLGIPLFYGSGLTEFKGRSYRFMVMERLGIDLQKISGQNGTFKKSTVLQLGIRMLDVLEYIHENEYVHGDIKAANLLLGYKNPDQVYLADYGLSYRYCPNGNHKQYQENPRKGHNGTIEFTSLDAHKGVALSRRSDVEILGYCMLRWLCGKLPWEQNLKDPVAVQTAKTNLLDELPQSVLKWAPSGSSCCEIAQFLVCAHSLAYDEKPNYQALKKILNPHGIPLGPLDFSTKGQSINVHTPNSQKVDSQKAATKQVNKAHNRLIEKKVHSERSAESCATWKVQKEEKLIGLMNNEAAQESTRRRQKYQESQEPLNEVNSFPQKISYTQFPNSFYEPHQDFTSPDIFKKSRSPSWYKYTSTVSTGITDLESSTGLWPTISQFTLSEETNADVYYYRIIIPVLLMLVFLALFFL
# [19] = target: Serine/threonine-protein kinase VRK2 (Homo sapiens) (UniProt Q86Y07); settings: at 10 µM
# [20] = target: Serine/threonine-protein kinase WNK2 (Homo sapiens) (UniProt Q9Y3S1); settings: at 1 µM;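 also: residual WNK2 kinase activity expressed as percent of uninhibited control, assayed in MOPS buffer at pH 7.0 containing EDTA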
# Chain of Serine/threonine-protein kinase WNK2 (Homo sapiens) (Q9Y3S1 whole entry): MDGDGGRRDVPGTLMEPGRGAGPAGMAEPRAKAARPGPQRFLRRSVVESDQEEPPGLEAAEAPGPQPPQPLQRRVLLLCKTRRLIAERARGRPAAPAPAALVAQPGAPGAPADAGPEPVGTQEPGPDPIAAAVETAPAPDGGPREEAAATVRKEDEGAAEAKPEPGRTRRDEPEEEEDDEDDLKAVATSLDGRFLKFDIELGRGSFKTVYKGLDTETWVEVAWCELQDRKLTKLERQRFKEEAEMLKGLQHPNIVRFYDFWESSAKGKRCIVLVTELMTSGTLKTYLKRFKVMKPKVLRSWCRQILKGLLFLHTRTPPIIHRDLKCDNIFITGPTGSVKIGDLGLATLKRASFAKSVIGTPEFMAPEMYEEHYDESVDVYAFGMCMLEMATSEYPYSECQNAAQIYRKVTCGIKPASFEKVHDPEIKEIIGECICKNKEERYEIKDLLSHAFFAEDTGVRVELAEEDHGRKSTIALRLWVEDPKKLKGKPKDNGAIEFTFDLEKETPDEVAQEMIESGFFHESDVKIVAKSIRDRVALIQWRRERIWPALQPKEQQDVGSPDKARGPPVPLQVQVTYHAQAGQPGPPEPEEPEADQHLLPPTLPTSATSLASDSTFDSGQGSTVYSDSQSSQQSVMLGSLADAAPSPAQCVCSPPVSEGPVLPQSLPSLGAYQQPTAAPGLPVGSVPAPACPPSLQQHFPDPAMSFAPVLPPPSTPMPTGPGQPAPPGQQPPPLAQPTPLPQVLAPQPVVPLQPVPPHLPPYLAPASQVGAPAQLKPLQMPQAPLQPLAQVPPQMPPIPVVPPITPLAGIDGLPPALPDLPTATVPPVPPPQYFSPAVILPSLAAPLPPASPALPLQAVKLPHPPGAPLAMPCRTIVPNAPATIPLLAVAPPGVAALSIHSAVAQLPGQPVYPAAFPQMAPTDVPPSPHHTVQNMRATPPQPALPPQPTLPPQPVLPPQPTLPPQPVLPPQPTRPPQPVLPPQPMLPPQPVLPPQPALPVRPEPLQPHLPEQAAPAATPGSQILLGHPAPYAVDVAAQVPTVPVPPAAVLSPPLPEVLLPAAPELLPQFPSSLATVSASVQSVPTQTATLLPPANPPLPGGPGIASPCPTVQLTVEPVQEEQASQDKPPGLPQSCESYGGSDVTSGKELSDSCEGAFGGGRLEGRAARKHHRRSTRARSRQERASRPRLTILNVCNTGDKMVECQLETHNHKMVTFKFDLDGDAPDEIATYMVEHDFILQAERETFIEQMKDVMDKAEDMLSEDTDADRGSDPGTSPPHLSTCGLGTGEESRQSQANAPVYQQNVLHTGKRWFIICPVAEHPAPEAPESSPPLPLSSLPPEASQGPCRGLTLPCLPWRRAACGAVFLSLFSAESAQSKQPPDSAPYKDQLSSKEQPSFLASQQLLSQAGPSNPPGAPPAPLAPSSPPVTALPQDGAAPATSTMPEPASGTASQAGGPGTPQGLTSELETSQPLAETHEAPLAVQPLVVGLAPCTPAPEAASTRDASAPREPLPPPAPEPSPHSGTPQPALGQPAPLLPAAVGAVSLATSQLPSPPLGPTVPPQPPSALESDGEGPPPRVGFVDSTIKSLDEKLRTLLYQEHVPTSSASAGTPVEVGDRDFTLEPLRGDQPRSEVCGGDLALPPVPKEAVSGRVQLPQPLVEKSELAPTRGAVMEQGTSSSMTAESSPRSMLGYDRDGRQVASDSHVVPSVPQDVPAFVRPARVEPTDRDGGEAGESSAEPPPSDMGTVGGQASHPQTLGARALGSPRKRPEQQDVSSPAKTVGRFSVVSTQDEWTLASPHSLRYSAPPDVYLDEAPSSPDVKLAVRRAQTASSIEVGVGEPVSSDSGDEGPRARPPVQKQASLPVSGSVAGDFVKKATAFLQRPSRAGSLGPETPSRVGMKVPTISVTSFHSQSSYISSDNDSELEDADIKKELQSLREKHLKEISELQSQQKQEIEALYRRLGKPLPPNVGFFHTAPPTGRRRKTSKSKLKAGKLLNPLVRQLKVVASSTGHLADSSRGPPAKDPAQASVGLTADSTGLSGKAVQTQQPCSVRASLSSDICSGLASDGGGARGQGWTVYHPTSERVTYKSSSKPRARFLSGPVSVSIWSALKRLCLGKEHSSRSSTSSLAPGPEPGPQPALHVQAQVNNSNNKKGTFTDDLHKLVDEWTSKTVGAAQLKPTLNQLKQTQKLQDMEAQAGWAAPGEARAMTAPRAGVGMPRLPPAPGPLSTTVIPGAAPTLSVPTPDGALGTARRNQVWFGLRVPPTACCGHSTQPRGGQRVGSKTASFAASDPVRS
SMILES,residual activity [1] [%],residual activity [2] [%],residual activity [3] [%],residual activity [4] [%],residual activity [5] [%],residual activity [6] [%],residual activity [7] [%],residual activity [8] [%],residual activity [9] [%],residual activity [10] [%],residual activity [11] [%],residual activity [12] [%],residual activity [13] [%],residual activity [14] [%],residual activity [15] [%],residual activity [16] [%],residual activity [17] [%],residual activity [18],residual activity [19] [%],residual activity [20]
O=c1cc(-c2cccc3c2Sc2ccccc2S3)oc(N2CCOCC2)c1,92,98,90,94,75,101,61,114,95,75,76,91,91,107,101,94,96,97% (inactive),97,103% (inactive)
Nc1nc(Nc2ccc(S(N)(=O)=O)cc2)nn1C(=S)Nc1c(F)cccc1F,16,12,12,78,23,-1,-2,0,-1,0,0,71,32,4,0,0,1,84% (inactive),37,
CO[C@H]1[C@@H](OC)C[C@H](C)[C@@H](OC)C2=CC(=O)C=C(NC(=O)/C(C)=C/C=C/[C@H](OC)[C@@H](OC(N)=O)/C(C)=C/[C@@H]1C)C2=O,100,88,75,89,84,84,76,120,118,113,99,89,103,100,95,88,92,108% (inactive),96,100% (inactive)
O=c1c2ccccc2[nH]c(=S)n1CCN1CCC(=C(c2ccc(F)cc2)c2ccc(F)cc2)CC1,101,86,70,94,44,87,59,82,87,44,59,102,80,109,98,107,94,116% (inactive),99,113% (inactive)
COc1cc2ncnc(Nc3ccc(O)c(Br)c3)c2cc1OC,87,62,91,76,34,61,53,82,44,110,87,81,46,89,76,91,50,83% (inactive),56,96% (inactive)
CC#CC(=O)Nc1cc2c(Nc3ccc(F)c(Cl)c3)ncnc2cn1,98,81,82,62,70,52,57,91,111,110,103,52,14,99,97,116,97,97% (inactive),92,103% (inactive)
CCC(=O)Nc1ccc2ncnc(Nc3cccc(Br)c3)c2c1,93,90,102,86,90,81,70,97,96,77,119,108,78,106,100,107,89,106% (inactive),86,99% (inactive)
CC[n+]1c(/C=C/N(C)c2ccccc2)n(-c2ccccc2)c2ccc(-c3nc4ccccc4s3)cc21,102,73,78,77,27,103,30,85,34,67,61,83,51,110,104,112,97,110% (inactive),99,96% (inactive)
c1ccc2c(-c3ccncc3)c[nH]c2c1,94,89,95,103,85,77,88,91,55,134,110,109,97,104,97,104,82,101% (inactive),88,107% (inactive)
CC(C)n1cnc2/c(=N/c3cccc(Cl)c3)nc(NCCO)[nH]c21,94,60,81,71,31,91,89,24,1,8,2,68,37,68,31,42,11,71% (inactive),19,90% (inactive)
O=C1Nc2ccc(Br)cc2/C1=C\c1cc2c([nH]1)CCCC2,,,,105,,110,,19,20,48,44,107,76,,,52,55,,,110% (inactive)
C[C@@H](N)[C@H]1CC[C@H](C(=O)Nc2ccncc2)CC1,97,90,99,83,98,84,78,112,105,106,99,100,94,85,39,95,68,96% (inactive),,95% (inactive)
Ic1cccc(CSc2nnc(-c3ccncc3)o2)c1,78,86,82,90,64,104,84,87,64,32,28,75,81,98,,86,92,92% (inactive),79,87% (inactive)
